Measurements from PubChem BioAssay (NCI).
This is part of a sample that, as a whole, favours compounds with a hit. Of some 83,000 tested, about 20% had one in any assay.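 For each line, cells grew in 96-well plates with the test compound present at a single concentration for 48 hours.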 A number with no mark means an inactive call. Active and inactive are the calls of the source. Rule for the calls: active = growth percent below 10; inactive = the rest.

tested on: HS 578T breast; experiment: NCI-60 one-dose screen, 48 h (100 = growth as untreated, 0 = no growth, -100 = all killed); details: 10 µM unless noted

Compound	growth
Cc1ccc(S(=O)(=O)NCCCNc2nccc(-c3c(-c4cccc(F)c4)nc4occn34)n2)cc1	68%
COc1cc(Cl)cc(-c2nn(C(=O)NS(=O)(=O)c3ccccc3)cc2-c2ccncc2)c1	79.2%
Cn1cc(-c2noc(-c3cn(C)c4ncccc34)n2)c2cc(Cl)ccc21	111%
CC(C)CSc1ncnc2nc[nH]c12	116%
Cc1cnc([C@]23CC[C@@H](C)[C@H](C)[C@H]2C2=CC[C@@H]4[C@@]5(C)Cc6c([nH]c7ccccc67)C(C)(C)[C@@H]5CC[C@@]4(C)[C@]2(C)CC3)o1	70.2% [100 µM]
CC1(C)CC[C@]2(C(=O)O)CC[C@]3(C)C(=CC[C@@H]4[C@@]5(C)C/C(=C/c6ccco6)C(=O)C(C)(C)[C@@H]5CC[C@]43C)[C@@H]2C1	-5.24% [100 µM] (active)

tested on: NCI/ADR-RES ovarian; experiment: as above; details: 10 µM unless noted

Compound	growth
O=C(Nc1cccc(F)c1)c1cc(=O)[nH]c2cc(Br)ccc12	53.2%
COC(=O)[C@]12CCC(C)(C)C[C@H]1C1=CC[C@@H]3[C@@]4(C)C/C(=C/c5cccnc5)C(=O)C(C)(C)[C@@H]4CC[C@@]3(C)[C@]1(C)CC2	-40.5% [100 µM] (active)
N#C/C(C(=O)c1ccccc1)=C1/C(=O)Nc2ccc(Br)cc21	98.8%
COc1ccc(-c2cc(-c3ccc(Cl)cc3)nc(NCCCCNc3ccnc4cc(Cl)ccc34)n2)cc1	72.2%
CCCSc1nc(N)nc2nc[nH]c12	108%
CCN(CC)c1ccc2cc(NC(=O)OCCNC(=O)CCNC(=O)[C@H](CC(C)C)NC(=O)C(C)(C)NC(=O)C(C)(C)NC(=O)[C@H](CC(C)C)NC(=O)CCNC(=O)C(C)(C)NC(=O)[C@H](CC(C)C)NC(=O)CCNC(=O)[C@@](C)(CC)NC(=O)[C@H](C)NC(=O)CCNC(=O)C(C)(C)NC(=O)[C@H](C)NC(=O)[C@@H]3CCCN3C(=O)[C@@](C)(CC)NC(=O)[C@H](Cc3ccccc3)NC(=O)C3CCCN3C(=O)C(C)(C)NC(=O)C3CCCN3C(=O)C(C)(C)NC(C)=O)c(=O)oc2c1 (stereo partly specified)	-93.5% (active)
C=C(C)[C@@H]1CC[C@]2(C(=O)N3CCN(C)CC3)CC[C@]3(C)[C@H](CC[C@@H]4[C@@]5(C)C/C(=C/c6ccncc6)[C@H](O)C(C)(C)[C@@H]5CC[C@]43C)[C@@H]12	-64% [100 µM] (active)
CC[C@@](C)(NC(=O)[C@H](C)NC(=O)CCNC(=O)C(C)(C)NC(=O)[C@H](C)NC(=O)[C@@H]1CCCN1C(=O)[C@@](C)(CC)NC(=O)[C@H](Cc1ccccc1)NC(=O)C1CCCN1C(=O)C(C)(C)NC(=O)C1CCCN1C(=O)C(C)(C)NC(C)=O)C(=O)NCCC(=O)N[C@@H](CC(C)C)C(=O)NC(C)(C)C(=O)NCCC(=O)N[C@@H](CC(C)C)C(=O)NC(C)(C)C(=O)NC(C)(C)C(=O)N[C@@H](CC(C)C)C(=O)NCCC(=O)NCO (stereo partly specified)	-93.3% (active)
C#C[C@]1(O)CC[C@H]2[C@@H]3CC=C4c5nc(Nc6ncccn6)sc5CC[C@]4(C)[C@H]3CC[C@@]21C	75.4%
CC(C)(C)c1cc(C(=O)N2CCC(C(=O)NCCN)CC2)cc(C(C)(C)C)c1	104%
CCOC(=O)/C(C#N)=C(\C)CCc1ccccc1	98.8%
COc1ccc2c3ccnc(C(F)(F)F)c3n(CCCCN)c2c1	64.9%
O=C(O)c1cccc(CN2CCN(c3cc4c(cc3F)c(=O)c(C(=O)O)cn4C3CC3)CC2)c1O	101%
CCN(CC)c1ccc2cc(C(Nc3ccc(Br)c(C(F)(F)F)c3)c3nnnn3C(C)(C)C)c(=O)oc2c1 (stereo unspecified)	93.8%
O=C(NCCCNC(=O)OCc1ccc2c(Br)cc(Br)c(O)c2n1)OCc1ccc2c(Br)cc(Br)c(O)c2n1	-29% (active)
C[N+](C)(C)c1ncnc2[n-]cnc12	41.5%
O=S(=O)(c1ccc(N/N=C\c2ccccc2Cl)cc1)c1ccc(N/N=C/c2ccccc2Cl)cc1	84.5%
CCCOc1ccc(-c2nc(-c3ccc(N)cc3)cs2)cc1	97.9%
O=C(NCc1ccc(Cn2c(=O)sn(-c3ccccc3)c2=O)cc1)OCc1ccc2c(Br)cc(Br)c(O)c2n1	-1.25% (active)
N#CCCc1c[nH]c2ccccc12	99.3%
